# Only some compounds are listed: those with a hit (about 2.9% of all), similar ones and a draw of the others.
# ZTA counter – blocks Epstein-Barr virus ZTA, an EBNA-1 counter-screen | ZTA-DNA binding, fluorescence polarization | AID 2234 | inhibition, % at 11 µM | actives 0.15% (n = 320,000); in the data active = inhibition above about 33%
# PAFAH1B2 FP inh – blocks human PAF acetylhydrolase 1b catalytic subunit 2. P68402. recombinant PAFAH1B2, FP-rhodamine activity probe, fluorescence polarization. inhibition, % at 3.39 µM. actives 1.2% (n = 340,000);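 active = inhibition above the mean of all tested compounds plus 3 SD, cut at about 24% in these data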;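 also: 0% = enzyme with DMSO and 100% = wells lacking PAFAH1B2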
# PAFAH2 inh – inhibitors of human PAFAH2; inhibition, % at 3.39 µM; actives 0.99% (n = 340,000); Q99487; recombinant PAFAH2, FP-rhodamine activity probe, fluorescence polarization;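 active = inhibition above the mean over all tested compounds plus 3 SD, cut at about 30% in these data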;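 also: inhibitors block probe labeling of enzyme so polarization drops; 0% = enzyme with DMSO and 100% = wells lacking PAFAH2 protein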
# PAFAH1B3 FP inh – blocks human PAF acetylhydrolase 1B catalytic subunit 3 | recombinant PAFAH1B3, FP-rhodamine probe, fluorescence polarization | AID 492972 | inhibition, % at 3.39 µM | Q15102 | actives 0.28% (n = 340,000);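 active = inhibition above the screen-wide average of all tested compounds plus 3 SD, cut at about 25% in these data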;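 also: 0% = enzyme with DMSO only and 100% = wells lacking PAFAH1B3 protein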
# EBNA-1 inh – blocks EBNA-1 binding to DNA. EBNA-1 DNA binding, fluorescence polarization. inhibition, % at 14.8 µM. actives 0.34% (n = 300,000). AID 1950; in the data active = inhibition above about 28%
# pPAFAH inh – inhibitors of human plasma PAF acetylhydrolase (pPAFAH). actives 1.5% (n = 330,000). recombinant pPAFAH, FP-rhodamine probe fluorescence polarization. Q13093. inhibition, % at 3.39 µM;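 active = inhibition above the mean inhibition across the screen plus 3 SD, cut at about 25% in these data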;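 also: inhibitors block binding of the rhodamine activity-based probe so polarization drops; 0% = enzyme with DMSO and 100% = wells lacking pPAFAH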
# Target sequence (Q13093 whole entry, looked up): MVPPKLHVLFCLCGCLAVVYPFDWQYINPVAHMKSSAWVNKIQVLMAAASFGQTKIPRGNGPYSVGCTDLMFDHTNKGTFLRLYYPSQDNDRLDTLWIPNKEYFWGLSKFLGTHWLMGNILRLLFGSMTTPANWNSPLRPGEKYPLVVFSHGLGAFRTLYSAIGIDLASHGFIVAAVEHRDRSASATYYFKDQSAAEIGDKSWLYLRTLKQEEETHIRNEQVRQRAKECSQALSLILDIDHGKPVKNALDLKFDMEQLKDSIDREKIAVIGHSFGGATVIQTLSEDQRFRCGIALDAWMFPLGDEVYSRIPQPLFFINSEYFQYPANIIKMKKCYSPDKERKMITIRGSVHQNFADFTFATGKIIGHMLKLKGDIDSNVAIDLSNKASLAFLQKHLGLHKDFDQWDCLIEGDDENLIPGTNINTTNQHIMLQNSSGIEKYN
# Starred values were filed as active, the others as inactive; x = no result given.
SMILES,ZTA counter,PAFAH1B2 FP inh,PAFAH2 inh,PAFAH1B3 FP inh,EBNA-1 inh,pPAFAH inh
CCCCCCCCCCCC(=O)N/N=C/c1ccco1,-8,3,6,-1,-13,6
O=C(NCc1ccc(F)cc1)C(=O)NCC1OCCCN1S(=O)(=O)c1cccs1 (configuration not stated),-4,30*,-14,2,10,7
O=C(O)c1ccccc1C(=O)Nc1ccc(Br)c2cccnc12,3,-5,-1,7,5,2
NC(=O)c1sc2nc3c(c(-c4ccc(Cl)cc4)c2c1N)CCCC3,-13,4,7,7,-3,30*
Cc1ccc(OCC(=O)Nc2ccc(N3CCCC3)cc2)cc1C,1,3,16,11,5,30*
Cc1oc2ccc(OCc3cccc(Cl)c3)cc2c1C(=O)O,x,9,1,-8,x,x
O=[N+]([O-])c1ccc(/C=N/Nc2ccnc3cc(Cl)ccc23)o1,5,1,-2,4,0,28*
O=C(NCc1cccs1)c1cccc(Nc2nc3ccc(Br)cc3[nH]2)c1,-9,27*,11,32*,-2,12
O=[N+]([O-])c1ccc(O)c(C=NNc2ccc(S(=O)(=O)O)cc2)c1,x,6,6,9,x,x
CCOc1ccc(C(=O)N/N=C(/C)C2C(=O)c3ccccc3C2=O)cc1,2,-3,0,10,4,4
O=C1C2CCCCN2C(=O)N1CCCCN1CCN(c2cccc(Br)c2)CC1 (configuration not stated),3,-1,-2,7,8,28*
Cc1noc(C)c1C(=O)NC(C)C12CC3CC(CC(C3)C1)C2 (configuration not stated),4,23,-5,-3,-8,-2
CC1CCCCC1NC(=O)COC(=O)C12CC3CC(CC(Cl)(C3)C1)C2 (configuration not stated),2,35*,62*,8,-4,7
O=C(CCN1CCN(S(=O)(=O)c2ccc(Br)cc2)CC1)Nc1ccccc1F,-4,25*,-5,8,-5,5
C=CCN(c1ccccc1C(=O)O)S(=O)(=O)/C=C/c1ccccc1,13,0,4,6,12,1
COc1ccc(C(O)P(=O)(OCCC(C)C)c2ccc(N(C)C)cc2)cc1 (configuration not stated),-16,2,-3,3,4,4
O=C(N/N=C/c1ccc[nH]1)c1cc2ccccc2cc1O,3,7,10,22,-16,25*
Cc1cc(-c2ccccc2)c2ccc(NC(=O)C(C)(C)C)nc2n1,-1,33*,-13,14,-9,9
Nc1c(C(=O)NCC2CCCO2)sc2nc3c(c(-c4ccco4)c12)CC/C3=C\c1ccco1 (configuration not stated),x,24*,54*,39*,x,x
COc1ccccc1Nc1ccc(NS(=O)(=O)c2ccc(C(C)=O)cc2)cc1,-27,1,6,-6,-12,34*
CCOc1ccc(NS(=O)(=O)c2cc(C(=O)N(CC)CC(=O)NCc3cccs3)ccc2C)cc1,-19,7,2,4,1,6
O=c1[nH]c2ccccc2c(O)c1-c1cc2ccccc2oc1=O,-13,x,x,x,-4,6
COc1ccc(-c2ccc3c(c2)O/C(=C\c2ccsc2)C3=O)cn1,x,-9,-27,-17,x,1
CNS(=O)(=O)c1cccc(C(=O)OCC(=O)C23CC4CC(CC(C4)C2)C3)c1,12,30*,46*,1,6,6
COc1ccccc1N(CC(=O)NCC1CCCO1)C(=O)CNS(=O)(=O)c1ccccc1 (configuration not stated),4,-1,1,4,1,4
SMILES,ZTA counter,PAFAH1B2 FP inh,PAFAH2 inh,PAFAH1B3 FP inh,EBNA-1 inh,pPAFAH inh
C/C(=N/NC(=O)CN1CCN(S(=O)(=O)c2ccc(C)cc2)CC1)c1ccco1,16,8,6,0,6,10
COc1ccc2c(-c3ccccc3)cc(SCC(=O)N(C)C)nc2c1,8,-1,5,5,11,33*
Cn1ncc(N=Cc2c(O)ccc3ccccc23)c1C(=O)N1CCOCC1,-3,-5,0,-2,2,0
O=C(c1ccc(S(=O)(=O)Nc2ccccc2)cc1)N1CCCC(C(F)(F)F)C1 (configuration not stated),-2,1,3,-2,1,28*
CCOC(=O)c1ccc(NC(=O)CCc2nc(-c3ccc(Cl)cc3)no2)cc1,-8,-1,-9,-6,-2,-5
O=C(NNC(=O)c1cc2ccccc2cc1O)Nc1ccc(F)cc1F,-2,6,-8,29*,2,26*
O=C(O)CC1c2ccccc2CCN1S(=O)(=O)c1ccc(F)cc1 (configuration not stated),-12,31*,-6,1,-7,4
CC(=O)Nc1ccc(S(=O)(=O)Nc2nc3ccccc3nc2Nc2ccc(S(N)(=O)=O)cc2)cc1,-4,4,16,24,-10,16
CCOC(=O)C1CCCN(S(=O)(=O)c2cc3[nH]c(=O)c(=O)[nH]c3cc2C)C1 (configuration not stated),-5,26*,1,4,-18,7
CCN1CCN(C(=O)C2CCC(=O)N(Cc3cccc(C(F)(F)F)c3)C2)CC1 (configuration not stated),-8,3,1,-7,3,3
Nc1nc(SCc2ccc(Cl)cc2Cl)nc2nc3c(cc12)CCCC3,1,-4,1,-8,29*,-2
CC(C)n1nc(C(=O)Nc2cccc(S(=O)(=O)N3CCCCC3)c2)c2ccccc2c1=O,10,1,-3,-7,x,-1
O=C(CCC(=O)N(CC(=O)NC1CCCCC1)c1ccc(F)cc1)Nc1ccccn1,0,0,8,-1,-7,2
Oc1ccccc1CC=NC1CCCCC1,x,4,2,14,x,x
CC(=O)N1CCN(c2ccccc2NC(=O)COc2ccc(Br)cc2)CC1,9,5,7,0,6,5
Cn1c(C(=O)NCc2cccs2)cc2c(=O)n(C)c3ccccc3c21,-11,3,5,9,-10,-5
N#CC1=C(N)Oc2cc(N)ccc2C1c1ccc(F)cc1F (configuration not stated),-13,5,2,3,-10,27*
CC(C)(C)NC(=O)[C@]1(C)CCC[C@@]2(C)C3CC[C@@]4(C)C[C@]3(CCC21)CC4=O (some centres not stated),-7,3,4,1,x,4
COc1ccccc1/C=C/C(=O)Nc1ccc2c(c1)OCCO2,11,2,0,6,16,8
Cc1ccc(-n2c(N)c(C(=O)Nc3ccccc3F)sc2=S)cc1C,6,2,6,10,23,2

# Assay outcomes deposited in PubChem by The Scripps Research Institute Molecular Screening Center.
